Reference: PubChem BioAssay AID720716 (Broad Institute, 2013)
The source made the active and inactive calls.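 How the source made its calls: active means compounds whose fitted half-maximal concentration is at most twice the top tested dose; inconclusive means flat curve with 30 to 70% signal loss, or poor fit; inactive means flat, opposite-direction or too weak compounds.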

Assay: inhibitors of control Renilla luciferase reporter, dose response, counter-screen for Shn3 3'UTR targeting project, Clone20-Shn3RL cells, dual-Glo, dry powder (AID 720716)
Settings: 24 h; series mostly up to 35 µM; activity change, negative = inhibition: at the top concentration

Row | Compound | activity change, negative = inhibition
1 | COc1cc2ncnc(N[C@H](C)c3ccccc3)c2cc1OC | -22.5% (inactive)
2 | COc1cc(CN2CCc3ccccc3C2)ccc1O | -29.2% (inactive)
3 | Cc1cc2c(cc(C(=O)N3CCC(C(=O)NC4CCCC4)CC3)n2Cc2c(F)cccc2Cl)o1 | 10% (inactive)
4 | Cc1ccc2cc(CN(CC3CCCO3)C(=O)NC3CCCCC3)c(=O)[nH]c2c1C (stereo unspecified) | 0% (inactive)
5 | CN(C)c1nc(-c2ccccn2)nnc1-c1ccccc1 | 20% (inactive)
6 | O=C1CSc2ccc(C(=O)Nc3cccc(S(=O)(=O)Nc4ccc(Br)cc4)c3)cc2N1 | 0% (inactive)
7 | Cc1cc(N2CCCC2=O)cc(C)c1S(=O)(=O)NCCOc1ccc(C(C)(C)C)cc1 | 0% (inactive)
8 | COc1ccc(NC(=O)c2nc(S(=O)(=O)Cc3cccc(C)c3)ncc2Cl)c(OC)c1 | 0% (inactive)
9 | O=C(c1nnsc1S(=O)c1ccc(Cl)cc1)N1CCOCC1 (stereo unspecified) | -12.5% (inactive)
10 | COc1ccc2c(c1)c(CC(=O)Nc1cc(C)ccc1C)c(C)n2C(=O)c1ccc(Cl)cc1 | 16.7% (inactive)
11 | CCOC(=O)C1(Cc2ccc(Cl)cc2)CCN(C(C)Cc2ccc(O)c(OC)c2)CC1 (stereo unspecified) | -20% (inactive)
